Assay outcomes from PubChem.
IL2 activator = qHTS of IL-2 Activators; IL-2 activation reporter assay, cell-based qHTS; stimulated with anti-CD3/CD4/CD28 beads; in transgenic mouse T cells; 0.065% of 360,000 active; activation, % (series mostly up to about 46 µM); in the data active = activation above about 50%; inconclusive = mostly about 30% to 49%; note: 0% is about no effect
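Screening format: compound pinned onto unstimulated transgenic mouse T cells, 60 min incubation, then anti-CD3/anti-CD4/anti-CD28 bead stimulation for 18 hours at 37 degrees C, followed by EGFP and DsRed detection.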
BRCA1 expr act = qHTS Assay to Identify Small Molecule Activators of BRCA1 Expression; 1.1% of 380,000 active; MCF7-BRCA1-FFLuc reporter, luminescence, 48 h; response scale: scaled: vehicle 0%, 10 µM genistein 100%; Potency, µM (titrated, usually from 46.1 µM), inactives show top-dose activation, most hits filed as activators; note: potency is the fitted concentration of half-maximal effect; nearly all actives have a fitted effect of over 80% in size
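Luminescence from a BRCA1-driven firefly luciferase in MCF7 cells was the read-out, taken 15 min after substrate addition following 48 h compound exposure at 37 °C. Data were normalized to a 10 microM genistein control and DMSO vehicle.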
NPSR antagonist = qHTS Assay for Antagonists of the Neuropeptide S Receptor: cAMP Signal Transduction; CHO-NPSR cells, cAMP TR-FRET, antagonist mode; 1% of 220,000 active; Potency, µM (highest dose often 38.3 µM), without a hit: top-dose activity change, negative = inhibition, hits mostly inhibitors; Q6W5P4; note: potency is the fitted concentration of half-maximal effect; % is set by controls: 0 for no effect and ±100 for the full control effect; nearly all actives have a fitted effect of over 50% in size
Target sequence (Q6W5P4 whole entry, looked up): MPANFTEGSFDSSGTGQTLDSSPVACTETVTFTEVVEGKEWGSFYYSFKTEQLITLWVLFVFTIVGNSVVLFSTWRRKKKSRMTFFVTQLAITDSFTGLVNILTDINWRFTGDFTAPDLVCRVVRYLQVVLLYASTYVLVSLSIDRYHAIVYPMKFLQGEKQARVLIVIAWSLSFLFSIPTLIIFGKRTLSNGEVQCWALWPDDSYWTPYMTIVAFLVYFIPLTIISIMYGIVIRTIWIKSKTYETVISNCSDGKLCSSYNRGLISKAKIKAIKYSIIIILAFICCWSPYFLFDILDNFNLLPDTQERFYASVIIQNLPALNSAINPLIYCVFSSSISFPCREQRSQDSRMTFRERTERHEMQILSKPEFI
Giardia kill = Small Molecules that selectively kill Giardia lamblia: qHTS; activity change, % at 7.66 µM, hits read low; 0.15% of 340,000 active; Giardia lamblia trophozoite viability; in the data active = activity change below about -80%; inconclusive = between about -30% and that limit;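 note: parasites exposed to compound for two days anaerobically before the ATP read; % is set by controls: 0 for no effect and ±100 for the full control effect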
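Media and compound were dispensed first, then trophozoites at 100 cells/well; plates sat 48 hrs at 37 deg C without oxygen before ATP luminescence reagent was added and read after 15-30 min at room temperature.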
RXFP1 agonist = qHTS Assay for Agonists of the Relaxin Receptor RXFP1 | AID 2676, 2010 | Relaxin receptor 1 (Homo sapiens), Q9HBX9 | Potency, µM (doses to about 57.5 µM), for the others: at the top dose activation, actives largely listed as activators | 0.3% of 370,000 active | HEK293T-RXFP1 cAMP TR-FRET, 30 min; response scale: percent of porcine relaxin response, buffer zero; note: potency is the fitted concentration of half-maximal effect; % is set by controls: 0 for no effect and ±100 for the full control effect; nearly all actives have a fitted effect of over 60% in size
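Agonist response is measured as cAMP accumulation in an RXFP1-transfected HEK293T line under PDE4 inhibition. Values are scaled between buffer-only and 29 nM porcine relaxin, and EC50s come from standard Hill equation fits.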
RXFP1 antagonist = qHTS Assay for Antagonists of the Relaxin Receptor RXFP1 | Relaxin receptor 1 (Homo sapiens), Q9HBX9 | HEK293-RXFP1, relaxin-stimulated cAMP HTRF, 30 min; hits give low values | activity change, negative = inhibition, % at 57.5 µM | 0.59% of 350,000 active | AID 1259400, 2018;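 active = activity change of -60% or lower, but not beyond a set lower limit; inconclusive = change between -60% and -40%, or beyond the set limit; inactive = change above -40%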; note: % is set by controls: 0 for no effect and ±100 for the full control effect
The depositor's hits bear a star; ? = inconclusive; / = no result given; [ ] = dose if it differs, or a comment. Compounds with a hit are over-represented: about 1.9% of the library has one in this group of screens. Unless noted, calls come from the whole dose curve; as a rule, active = well fitted curve in the direction sought with a large enough effect; inconclusive = small, poorly fitted or top-dose-only effect, or another doubt; inactive = no such curve, though single readings can be large; an effect the other way counts as inactive or inconclusive.

SMILES	IL2 activator	BRCA1 expr act	NPSR antagonist	Giardia kill	RXFP1 agonist	RXFP1 antagonist
CC(C)(C)c1ccc(C(=O)NC(=S)NCc2ccco2)cc1	-2	65%	/	3	1%	-4
COc1ccc(CNc2cccnc2Cl)cc1	0	10µM*	/	/	/	/
COc1cc2c(cc1NC(=O)C(F)(F)F)-c1ccc(NC(=O)C(F)(F)F)cc1C2	-4	22%	/	-12	/	-13
COc1ccc(NC(=O)CNC(=O)c2ccco2)cc1	0	?	/	13	3%	9
CONC(=O)C1CCN(C(=O)OCc2ccccc2)CC1	0	14µM*	9%[46.1 µM]	-1	0%	2
Cc1ccc(-c2nnc(SCC(=O)NCCC(C)C)nc2-c2ccc(C)cc2)cc1	/	/	/	/	1%	?
O=C(COc1ccccc1C(=O)Nc1ccccc1)Nc1ccc(-c2ccccc2)cc1	/	38%	/	/	/	/
O=C1C=CC2C3C(=O)N(c4ccccc4)C(=O)C3C1N2Cc1ccccc1 (stereo not given)	-7	-79%	/	2	/	-108*
COCC(C)NC(=O)CSc1nnc(-c2cccc(S(=O)(=O)N3CCCCC3)c2)o1 (stereo not given)	1	-7%	1%	-3	1%	-3
O=C(OCC(=O)N1CCCCC1)c1c[nH]c2ccccc12	0	6.3µM*	/	10	1%	12
CCN(CC)CCCC(C)Nc1c2ccc(Cl)cc2nc2ccc(OC)cc12 (stereo not given)	/	-53%	10µM*	/	3%	9
COc1ccc(/C=C/C(=O)c2c(O)c(OC)c3occc3c2OC)cc1OC	/	-2%	/	/	/	/
O=C(Nc1ccc(F)c(Cl)c1)N1CCC(CN2CCc3ccccc3C2)CC1	/	/	/	/	2%	-12
CCOC(=O)c1cnc(-n2nc(C)cc2C)nc1NCCc1ccccc1	0	-27%	13µM*	4	-1%	-23
CN(C(=O)C=Cc1ccccc1)c1ccccc1	1	72%	/	4	/	-3
CCc1ccc(CN(Cc2ccco2)C(=O)COc2ccc(Cl)cc2C)cc1	/	/	/	/	0%	-69*
COc1cc(/C=C/C(=O)O[C@H]2CC[C@]34C[C@]35CC[C@]3(C)[C@@H]([C@H](C)CCC=C(C)C)CC[C@@]3(C)C5CCC4C2(C)C)ccc1O (stereo not given in full)	/	/	/	/	/	10
COc1cc(/C=C2\C(=O)N(C)C(=S)N2C)ccc1O	3	-40%	1%	5	-1%	-4
COc1ccc(NS(=O)(=O)c2ccc(O)c(NC(=O)c3ccc(S(=O)(=O)N4CCCC4)cc3)c2)cc1	2	0%	4%	4	-1%	-60*
O=C(CNc1cccc2ccccc12)N/N=C/c1ccc([N+](=O)[O-])o1	-3	-67%	-8%	-96*	2%	-8
COc1ccc(-n2c(=S)[nH]c3cc(C(=O)NCc4ccccc4)ccc3c2=O)c(OC)c1	-1	-21%	/	8	3%	-17
CNC(=O)c1nnsc1S(=O)(=O)c1ccc(Cl)cc1	-1	-91%	?	-8	-3%	-83*
Cn1c2c(c(=O)n(C)c1=O)C(C(F)(F)F)(C(F)(F)F)N=C(c1ccccc1Cl)N2	-3	-63%	-10%[46.1 µM]	-8	1%	-6
CCC(C(=O)Nc1ccccc1N1CCCC1)c1ccccc1 (stereo not given)	-5	-27%	/	3	0%	-68*
Nc1ccc(-c2nc3ccc([N+](=O)[O-])cc3[nH]2)cc1	-4	2µM*	-1%	7	5%	-9
SMILES	IL2 activator	BRCA1 expr act	NPSR antagonist	Giardia kill	RXFP1 agonist	RXFP1 antagonist
CCCC(=O)NC(c1cccs1)c1cc(Cl)c2cccnc2c1O (stereo not given)	-2	-78%	?	3	3%	?
CC(=O)Nc1ccc(-c2csc(Nc3ncccn3)n2)cc1	3	3.5µM*	3%	-15	0%	2
CN(C)c1ccc(/C=C(\C#N)c2ccccc2)cc1	-4	2.8µM*	-15%	-10	2%	1
Nc1nnc(SCCOc2ccc(Br)cc2)s1	2	11µM*	?	-6	1%	-8
CC(=O)N1CCc2c(sc(NC(=O)C3CCCN3S(=O)(=O)c3cccs3)c2C(N)=O)C1 (stereo not given)	3	-44%	/	7	1%	0
O=C(NCc1ccncc1)c1ccc2nc(Cc3ccccc3F)oc2c1	-4	-29%	/	3	-1%	-2
CCN1CCN(C(=O)c2ccc3c(c2)N(Cc2c(F)cccc2Cl)C(=O)c2ccccc2S3)CC1	/	/	/	/	1%	-11
O=C(COc1ccccc1C(=O)Nc1ccccc1)Nc1ccccc1-c1ccccc1	/	-48%	/	/	/	/
CNc1cc(CSc2ccc(Cl)cc2)nc(C)n1	2	5µM*	-10%	-1	0%	6
COC(=O)Cn1c(C)nc2c(sc3nc(C)cc(C)c32)c1=O	0	6.3µM*	-5%[46.1 µM]	-11	3%	-1
CC(=O)c1cccc(NC(=O)c2cc(-c3ccc(F)cc3)on2)c1	-3	3%	9%[46.1 µM]	-6	3%	11
CCOc1ccc(N=C(C)C2=C(O)c3ccccc3C2=O)cc1	0	?	-8%	-2	21%	-63*
O=C(Nc1ccc(NC(=O)c2cccs2)cc1)c1cccc(Br)c1	/	/	/	/	4%	-7
O=C1c2ccccc2C(=O)N1c1ccc(S(=O)(=O)N2CCOCC2)cc1	/	10%	/	5	/	/
O=C(NC(=S)Nc1cccnc1Cl)c1ccc(F)cc1	0	10µM*	/	-7	2%	-3
N#C/C(=C\c1ccc([N+](=O)[O-])o1)C(=O)Nc1ccc(F)cc1	3	-17%	-47%	14	-1%	-68*
COc1cccc(NC(=O)CSc2nc3ccc(NC(=O)c4cccs4)cc3s2)c1	/	1%	/	/	2%	/
COc1ccc(/C=C/C(=O)Nc2ccccc2)cc1OC	-5	11µM*	0%	-7	0%	-13
CN(C)c1ccc(N=Nc2cccc(F)c2)cc1	-4	1.6µM*	/	-4	0%	8
CCOC(=O)Nc1ccc(/C=C/c2ccnc3ccccc23)cc1	/	-39%	/	/	/	/
COc1cccc(-c2nc(SCC(=O)NCC3CCCO3)c(-c3ccc(Cl)cc3)[nH]2)c1 (stereo not given)	/	/	/	/	4%	-26
Clc1ccc(CSc2ccc(-c3ccco3)nn2)cc1	2	13µM*	-19%	-1	4%	-22
Clc1cnc(N/N=C/c2cccs2)c(Cl)c1	0	?	-3%[46.1 µM]	-14	0%	-14
Cc1nnc(N/N=C/c2cc([N+](=O)[O-])c(N3CCC(C)CC3)cc2N2CCC(C)CC2)n1N	-4	-23%	10µM*	6	0%	44
C/C=C1\[C@H]2C=C(C)C[C@]1(N)c1ccc(=O)[nH]c1C2	/	/	/	/	/	-11
